Reference: PubChem BioAssay (NCATS)
Inconclusive results are not listed. For part of these data: Potency and affinity values are given separately. Activity calls are given as the source filed them.

Legend:
[1] = Ebola virus entry assay, reporter ratio channel; AC50: Channel type: primary unless noted; outcome: Channel type: primary unless noted
[2] = Ebola virus entry assay, blue channel (ratio component)
[3] = Ebola virus entry cell assay, ratio channel
[4] = qHTS assay for measurement of the activity of small molecule inhibitors on Zika virus induced Caspase-3 activity in human iPSC derived neural progenitor cells (hNPCs) (AID 1224857; active = well fitted curve in the direction sought with a large enough effect; an effect the other way counts as inactive or inconclusive; also: nearly all actives have a fitted effect of over 65% in size); details: hNPCs ZIKV-induced caspase-3/7, Caspase-Glo luminescence, 6 h; series mostly up to 45.7 µM
How it was run: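 Pretreat hNPCs with compound 1 h; infect ZIKV 2 FFU/cell; 6 h 37 C, 5% CO2; Caspase-Glo 3/7, 30 min RT; luminescence; normalize to no-virus and virus-only wells.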

[5] = qHTS assay for measurement of the activity of small molecule inhibitors on Zika virus induced Caspase-3 activity in human astrocytoma cells (AID 1224859; active = well fitted curve in the direction sought with a large enough effect; an effect the other way counts as inactive or inconclusive); details: SNB-19 ZIKV-induced caspase-3/7, luminescence, 6 h; series mostly up to 45.7 µM
How it was run: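 Human SNB-19 astrocytoma cells in RPMI 1640 with 10% FBS receive compound one hour ahead of Zika virus at 2 FFU/cell. After 6 h infection, caspase-3/7 activity is detected by Caspase-Glo luminescence.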

[6] = High-throughput drug toxicity screening in the BPDCN cell line Gen2.2 (AID 1224824); details: Gen2.2 BPDCN cells; at 45.8 µM (top of the series) unless noted;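 also: cells exposed to compounds for 48 h before reading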
How it was run: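 Seed 500 exponentially growing Gen2.2 cells/well; add compounds by pin tool; incubate 48 h, 37 °C, 5% CO2; add CellTiter-Glo, 15 min RT; read luminescence. % activity vs DMSO (100%) and bortezomib (0%).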

[7] = High-throughput drug toxicity screening in the BPDCN cell line Cal-1 (AID 1224825); details: Cal-1 BPDCN cell viability, qHTS; at 45.8 µM (top of the series) unless noted
How it was run: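 CellTiter-Glo luminescence after 48 h compound exposure; percent activity scaled with DMSO as 100% and bortezomib (9.2 uM final) as 0%. Cal-1 cells seeded at 500/well in RPMI, 10% FBS, no phenol red.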

[8] = qHTS Screen of the MIPE 4.0 Collection Against Ewings Sarcoma (EW8) (AID 1259255; active = well fitted curve in the direction sought with a large enough effect; an effect the other way counts as inactive or inconclusive; also: nearly all actives have a fitted effect of over 35% in size); details: EW8 Ewing sarcoma viability, CellTiter-Glo, 48 h; series mostly up to 45.8 µM
How it was run: (§1)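 Log-phase cells in RPMI with 5% FBS attached for 4 h, then received compounds as a titration for 48 h at 37C, 5% CO2. Viability was read by CellTiter-Glo luminescence and normalized to DMSO and no-cell wells.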

[9] = qHTS assay to identify small molecule inhibitors of chordoma cells - UCH-1 (AID 1259355; active = well fitted curve in the direction sought with a large enough effect; an effect the other way counts as inactive or inconclusive; also: nearly all actives have a fitted effect of over 55% in size); details: UCH-1 chordoma viability, CellTiter-Glo, 48 h, combination; series mostly up to 46.1 µM
How it was run: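 Screening used approved and investigational drugs in 15-point titration against 800 seeded cells per well. A fixed combination of auranofin with camptothecin, doxorubicin, rubitecan and topotecan followed compound addition, and growth was scored by CellTiter-Glo after 48hr.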

[10] = qHTS assay to identify small molecule inhibitors of chordoma cells - UCH-2 (AID 1259356; active = well fitted curve in the direction sought with a large enough effect; an effect the other way counts as inactive or inconclusive); details: UCH-2 chordoma viability, CellTiter-Glo ATP luminescence, 48 h; series mostly up to 46.1 µM
[11] = qHTS Screen of the MIPE 4.0 Collection Against Ewings Sarcoma (TC32) (AID 1259256; active = well fitted curve in the direction sought with a large enough effect; an effect the other way counts as inactive or inconclusive; also: nearly all actives have a fitted effect of over 45% in size; also: potency is read from the fitted curve at half-maximal effect); details: TC32 Ewing sarcoma viability, CellTiter-Glo, 48 h; series mostly up to 45.8 µM
How it was run: as §1

[12] = qHTS Screen of the MIPE 4.0 Collection Against Ewings Sarcoma (RDES) (AID 1259252; active = well fitted curve in the direction sought with a large enough effect; an effect the other way counts as inactive or inconclusive; also: nearly all actives have a fitted effect of over 35% in size); details: RD-ES Ewing sarcoma viability, CellTiter-Glo, 48 h; series mostly up to 45.8 µM
How it was run: as §1

[13] = qHTS Screen of the MIPE 4.0 Collection Against Ewings Sarcoma (TC71) (AID 1259253; active = well fitted curve in the direction sought with a large enough effect; an effect the other way counts as inactive or inconclusive; also: nearly all actives have a fitted effect of over 40% in size); details: TC71 Ewing sarcoma viability, CellTiter-Glo, 48 h; series mostly up to 45.8 µM
How it was run: as §1

[14] = Immunotoxin (SS1P) sensitization/mitigation study. Vehicle arm (DMEM) (AID 1159513); details: cell viability with vehicle (DMEM); series mostly up to 46.1 µM; also: potency is read from the fitted curve at half-maximal effect
[15] = Immunotoxin (HA22) sensitization/mitigation study. Vehicle arm (PBS) (AID 1159510); details: cancer cells viability with PBS vehicle (HA22 study); series mostly up to 46.1 µM; also: potency is read from the fitted curve at half-maximal effect

CN/C(=C\[N+](=O)[O-])NCCSCc1csc(CN(C)C)n1
inactive: outcome [1] | outcome [2] | outcome [3]

CN=C(NC#N)NCCSCc1nc[nH]c1C
inactive: outcome [1] | outcome [2] | outcome [3]

O=C(O)/C=C\C(=O)O
inactive: outcome [1] | outcome [2] | outcome [4]

C=CCN1C[C@H](C(=O)N(CCCN(C)C)C(=O)NCC)C[C@@H]2c3cccc4[nH]cc(c34)C[C@H]21
active: AC50 [3] 15.8 µM
inactive: outcome [1] | outcome [2]

S=P(N1CC1)(N1CC1)N1CC1
inactive: outcome [1] | outcome [2] | outcome [3]

CN1CC[C@]23c4c5ccc(O)c4O[C@H]2[C@@H](O)CC[C@H]3[C@H]1C5
inactive: outcome [1] | outcome [2] | outcome [4] | outcome [5]

Nc1nc(Cl)nc2c1ncn2[C@@H]1O[C@H](CO)[C@@H](O)[C@@H]1F
inactive: outcome [1] | outcome [2] | outcome [3]

CN1C(=O)CCS(=O)(=O)C1c1ccc(Cl)cc1 (stereo not given)
112%: viability (% of control) [7]
143%: cell viability, % of control (lower = more cytotoxic) [6]
inactive: outcome [1] | outcome [2] | outcome [4] | outcome [5] | outcome [8] | outcome [9] | outcome [10]

COc1cc(OC)c(OC)cc1C=O
inactive: outcome [1] | outcome [2] | outcome [5]
98.9%: cell viability, % of control (lower = more cytotoxic) [6]
98.8%: viability (% of control) [7]

Cc1nnc(C(C)C)n1C1C[C@H]2CC[C@@H](C1)N2CC[C@H](NC(=O)C1CCC(F)(F)CC1)c1ccccc1 (stereo not given in full)
inactive: outcome [1] inactive [Channel type: confirmation] | outcome [2] | outcome [3]

NC(=O)CC[C@@H]1NC(=O)[C@H](Cc2ccccc2)NC(=O)[C@H](Cc2ccc(O)cc2)NC(=O)CCSSC[C@@H](C(=O)N2CCC[C@H]2C(=O)N[C@@H](CCCN=C(N)N)C(=O)NCC(N)=O)NC(=O)[C@H](CC(N)=O)NC1=O
inactive: outcome [1] | outcome [2] | outcome [3]

O=c1[nH]c(=O)n([C@H]2C[C@H](O)[C@@H](CO)O2)cc1F
inactive: outcome [1] | outcome [2] | outcome [3]

Clc1ccc2nsnc2c1NC1=NCCN1
inactive: outcome [1] | outcome [2] | outcome [3]

Nc1ncn([C@H]2C[C@H](O)[C@@H](CO)O2)c(=O)n1
inactive: outcome [1] | outcome [2] | outcome [3]

C[C@]12CC[C@H]3[C@@H](CC[C@@]45O[C@H]4C(O)=C(C#N)C[C@]35C)[C@H]1CC[C@H]2O
inactive: outcome [1] | outcome [2] | outcome [4] | outcome [5]
28.9%: cell viability, % of control (lower = more cytotoxic) [6]
51.6%: viability (% of control) [7]
active: Potency [11] 20.9 µM

CN1C(C(=O)Nc2ccccn2)=C(O)c2ccccc2S1(=O)=O
inactive: outcome [1] | outcome [2] | outcome [3]

CN1[C@@H]2CC[C@H]1CC(OC(c1ccccc1)c1ccccc1)C2 (stereo not given in full)
active: AC50 [3] 3.55 µM
inactive: outcome [1] inactive [Channel type: confirmation] | outcome [2]

CO[C@H]1C[C@@H]2CC[C@@H](C)[C@@](O)(O2)C(=O)C(=O)N2CCCC[C@@H]2C(=O)O[C@H]([C@@H](C)C[C@@H]2CC[C@H](O)[C@H](OC)C2)CC(=O)[C@H](C)C=C(C)[C@@H](O)[C@@H](OC)C(=O)[C@H](C)C[C@H](C)C=CC=CC=C1C
inactive: outcome [1] inactive [Channel type: confirmation] | outcome [2] | outcome [3]

Clc1ccccc1N1CCNCC1
inactive: outcome [1] | outcome [2] | outcome [4] | outcome [5]

CCC1(c2ccc(N)cc2)CCC(=O)NC1=O (stereo not given)
111%: viability (% of control) [7]
inactive: outcome [1] | outcome [2] | outcome [4] | outcome [5] | Potency [12] | Potency [13] | outcome [8] | Potency [11] | outcome [9] | outcome [10]
153%: cell viability, % of control (lower = more cytotoxic) [6]

C[C@@H]1O[C@@H](O[C@H]2CC[C@@]3(C)[C@H](CC[C@@H]4[C@H]3C[C@@H](O)[C@]3(C)[C@@H](C5=CC(=O)OC5)CC[C@]43O)C2)C[C@H](O)[C@@H]1O[C@H]1C[C@H](O)[C@H](O[C@H]2C[C@H](O)[C@@H](O)[C@@H](C)O2)[C@H](C)O1 (stereo in doubt)
active: AC50 [3] 0.794 µM
inactive: outcome [1] inactive [Channel type: confirmation] | outcome [2]

CO[C@H]1C[C@@H]2CC[C@@H](C)[C@@](O)(O2)C(=O)C(=O)N2CCCC[C@@H]2C(=O)O[C@H]([C@H](C)C[C@@H]2CC[C@H](OCCO)[C@H](OC)C2)CC(=O)[C@H](C)C=C(C)[C@@H](O)[C@@H](OC)C(=O)[C@H](C)C[C@H](C)C=CC=CC=C1C
active: AC50 [3] 14.1 µM | Potency [14] 23.5 µM
inactive: outcome [1] inactive [Channel type: confirmation] | outcome [2]

CCn1cc(C(=O)O)c(=O)c2cc(F)c(N3CCNC(C)C3)c(F)c21 (stereo not given)
inactive: outcome [1] | outcome [2] | outcome [3]

COc1cc2c(Nc3ccc(Br)cc3F)ncnc2cc1OCC1CCN(C)CC1
inactive: outcome [1] | outcome [2]
active: Potency [15] 20.9 µM

C[N+]1(CCF)[C@@H]2CC[C@H]1CC(OC(=O)C(O)(c1ccccc1)c1ccccc1)C2 (stereo not given in full)
inactive: outcome [1] | outcome [2] | outcome [4] | outcome [5]

CC(C)c1c(CN(C)C(C)Cc2ccccc2)n(C)n(-c2ccccc2)c1=O (stereo not given)
inactive: outcome [1] | outcome [2] | outcome [4] | outcome [5] | outcome [9]

C[C@@H]1CC2=CC(=O)CC[C@@H]2[C@H]2CC[C@@]3(C)[C@@H](CC[C@]3(C)O)[C@@H]21
inactive: outcome [1] | outcome [2] | outcome [4] | outcome [5]

COC1CC(=C(c2cccs2)c2cccs2)C[N+](C)(C)C1 (stereo not given)
inactive: outcome [1] | outcome [2] | outcome [4] | outcome [5] | outcome [9]

COc1cc(CCN)cc(OC)c1OC
inactive: outcome [1] | outcome [2] | outcome [4] | outcome [5]

C[C@]12CCC(=O)C=C1CC[C@@H]1[C@@H]2CC[C@]2(C)C(=O)CC[C@@H]12
inactive: outcome [1] | outcome [2] | outcome [4] | outcome [5] | outcome [9]

NNc1ccccc1
inactive: outcome [1] | outcome [2] | outcome [4] | outcome [5] | outcome [9]

COP(=S)(OC)Oc1ccc(S(=O)(=O)N(C)C)cc1
inactive: outcome [1] | outcome [2] | outcome [4] | outcome [5]

CC(=O)C1CCOC1=O (stereo not given)
inactive: outcome [1] | outcome [2] | outcome [4] | outcome [5]

CC(=O)NC1CCSC1=O (stereo not given)
inactive: outcome [1] | outcome [2] | outcome [4] | outcome [5] | outcome [9]

Clc1ccc(C(c2ccc(Cl)cc2)C(Cl)(Cl)Cl)cc1
inactive: outcome [1] | outcome [2] | outcome [4] | outcome [5] | outcome [9]

C=C(C)[C@H]1CN[C@H](C(=O)O)[C@H]1CC(=O)O
inactive: outcome [1] | outcome [2] | outcome [4] | outcome [5] | outcome [9]

c1ccc2c(c1)sc1ccccc12
inactive: outcome [1] | outcome [2] | outcome [4] | outcome [5] | outcome [9]

COC(=O)C(Cl)C(=O)OC
inactive: outcome [1] | outcome [2] | outcome [4] | outcome [5]

Cc1ncsc1CCCl
inactive: outcome [1] | outcome [2] | outcome [4] | outcome [5] | outcome [9]
